Only a selection was taken, and hits are over-represented in it overall.
IDE exosite inh = exo-site inhibitors of human insulin-degrading enzyme; P14735; purified IDE, FL-6b probe fluorescence polarization; hits give low values; z-score at 20 µM; hit rate 6.3% among 17,000;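 active = z-score of -3 or lower, meaning strong loss of probe binding signal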;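 note: His-tagged human IDE residues 42-1019 made in E. coli with 30 nM FL-6b probe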
Each line names hits and unclear results; the compound was inactive in the other large screens; ! = a repeat was not active.

CN(C)CC#Cc1ccc([C@H]2[C@H](CO)N3C(=O)CN(C(=O)c4cccc(F)c4)C[C@@H]23)cc1	none
Cc1cccc(-c2ccc([C@@H]3[C@@H](CO)N4CCCCN(S(=O)(=O)c5cccc(C)c5)C[C@@H]34)cc2)c1	IDE exosite inh -9.77
O=S(=O)(c1ccccc1F)N1CCCCN2[C@@H](CO)[C@@H](c3ccc(-c4cccnc4)cc3)[C@@H]2C1	IDE exosite inh -12.8
O=C(CC1CC1)N1CC(=O)N2[C@H](C1)[C@@H](c1ccc(C#Cc3cccc(F)c3)cc1)[C@@H]2CO	none
Cc1cccc(-c2ccc([C@@H]3[C@@H](CO)N4CCCCN(S(=O)(=O)c5ccccc5C)C[C@H]34)cc2)c1	none
OC[C@@H]1[C@@H](c2ccc(/C=C/c3ccccc3)cc2)[C@H]2CN(Cc3cccnc3)CCCCN12	IDE exosite inh -5.2
COCC(=O)N1CC2(C1)CN(Cc1cccc(F)c1)[C@@H](CO)c1c2c2ccc(OC)cc2n1C	none
O=C(C1CCCC1)N1CC(=O)N2[C@H](CO)[C@H](c3ccc(-c4ccccc4F)cc3)[C@@H]2C1	IDE exosite inh -3.64
Cc1noc(C)c1NC(=O)Nc1ccc2c(c1)C(=O)N([C@H](C)CO)C[C@@H](C)[C@H](CN(C)Cc1ccc3c(c1)OCO3)OCCCC[C@@H](C)O2	none
COc1cccc(C#Cc2ccc([C@H]3[C@@H](CO)N4C(=O)CN(C(=O)c5ccncc5)C[C@@H]34)cc2)c1	IDE exosite inh -7.3
Cc1noc(C)c1NC(=O)Nc1ccc2c(c1)C(=O)N(C)[C@@H]1CC[C@H](CC(=O)N[C@H]3CCN(Cc4ccccc4)C3)O[C@@H]1CO2	none
COc1ccc(C#Cc2ccc([C@H]3[C@H](CO)N4CCCCN(Cc5ccncc5)C[C@@H]34)cc2)cc1	none
COCC(=O)N1CC(=O)N2[C@H](C1)[C@H](c1ccc(C#CCc3ccccc3)cc1)[C@@H]2CO	none
CS(=O)(=O)N1[C@@H](C#N)[C@@H](c2ccc(C#CC3CC3)cc2)[C@@H]1CO	none
CN(C)CC(=O)N[C@H]1CC[C@H](CCNC(=O)C2CCC2)O[C@@H]1CO	none
N#C[C@H]1[C@@H](c2ccccc2C2=CCCCC2)[C@@H](CO)N1C(=O)CN1CCOCC1	none
COc1ccc(C#Cc2ccc([C@@H]3[C@H](CO)N4C(=O)CN(C(=O)c5ccncc5)C[C@@H]34)cc2)cc1	none
CCCC#Cc1ccc([C@@H]2[C@H](C#N)N(C(=O)CN3CCOCC3)[C@H]2CO)cc1	none
O=C(c1ccc(F)cc1)N1CCCCN2[C@H](CO)[C@@H](c3ccc(/C=C/c4ccccc4)cc3)[C@H]2C1	none
C/C=C/c1ccc(C2[C@H]3CNC[C@@H]2N3Cc2cc(-c3ccccc3)on2)cc1 (stereo partly specified)	none
COc1cccc(C#Cc2ccc([C@@H]3[C@@H](CO)N4C(=O)CN(C(=O)c5ccncc5)C[C@@H]34)cc2)c1	IDE exosite inh -3.2
COC(=O)[C@@H]1N[C@@H]2c3ccc(C4=CCCCC4)c(=O)n3C[C@@H]2[C@H]1CO	none
O=C(NC[C@H]1[C@H](c2ccccc2)[C@@H](CO)N1C(=O)C1CCC1)NC1CCCC1	none
O=C(c1ccccc1F)N1CC(=O)N2[C@@H](CO)[C@H](c3ccc(-c4cccnc4)cc3)[C@@H]2C1	none
O=C(c1ccncc1)N1C[C@H]2[C@@H](c3ccccc31)[C@H](CO)N2Cc1ccccc1F	none
O=C(c1ccccc1)N1CC(=O)N2[C@@H](CO)[C@H](c3ccc(C#Cc4ccccc4)cc3)[C@@H]2C1	IDE exosite inh -3.81
C[C@@H]1CN([C@H](C)CO)C(=O)c2ccccc2-c2ccccc2CO[C@H]1CN(C)S(=O)(=O)c1cn(C)cn1	none
O=C(Nc1cc(F)ccc1F)N1CCCCN2[C@@H](CO)[C@@H](c3ccc(-c4ccncc4)cc3)[C@@H]2C1	none
COc1cccc(S(=O)(=O)N2C[C@H](O)COC[C@H]3O[C@@H](CC(=O)NCCCN4CCOCC4)CC[C@@H]32)c1	none
C[C@@H]1CN([C@@H](C)CO)C(=O)Cc2cc(NC(=O)C3CC3)ccc2O[C@@H]1CN(C)S(=O)(=O)c1cn(C)cn1	none
CO[C@H](CN(C)Cc1ccc(-c2ccccn2)cc1)[C@H](C)CN(C(=O)Nc1ccc(F)cc1)[C@H](C)CO	none
Cc1ccccc1-c1ccc([C@@H]2[C@H](CO)N3CCCCN(S(C)(=O)=O)C[C@@H]23)cc1	IDE exosite inh -10
O=C(c1ccccc1F)N1CC(=O)N2[C@H](C1)[C@H](c1ccc(C#Cc3ccccc3)cc1)[C@@H]2CO	IDE exosite inh -3.4
OC[C@H]1[C@H](c2ccc(C#Cc3ccccc3F)cc2)[C@@H]2CN(Cc3cncnc3)CCCCN12	none
CC(C)C#Cc1ccc([C@H]2[C@H](CO)N3CCCCN(S(=O)(=O)Cc4ccccc4)C[C@@H]23)cc1	none
CCC(=O)N1CC(=O)N2[C@H](CO)[C@H](c3ccc(C#CCc4ccccc4)cc3)[C@@H]2C1	IDE exosite inh -5.83
COc1ccc(C#Cc2ccc([C@H]3[C@H](CO)N4C(=O)CN(C(=O)c5ccccc5)C[C@@H]34)cc2)cc1	none
CN(C)CC#Cc1ccc([C@@H]2[C@H](CO)N3CCCCN(C(=O)Nc4ccccc4F)C[C@@H]23)cc1	none
O=C(c1cccc(F)c1)N1CC(=O)N2[C@H](CO)[C@@H](c3ccc(-c4ccccc4)cc3)[C@@H]2C1	none
O=C(NC[C@@H]1[C@@H](c2ccccc2)[C@H](CO)N1Cc1ccccn1)C1CC1	none
CC(C)(C)[S@@](=O)N1Cc2cc(C(=O)N[C@@H]3CCN(Cc4ccccc4)C3)nc(-c3cccc(-c4cccnc4)c3)c2[C@H]1CCO	none
CC(=O)N1CC(=O)N2[C@H](CO)[C@@H](c3ccc(-c4ccc(C#N)cc4)cc3)[C@@H]2C1	none
C/C=C/c1ccc([C@H]2[C@@H](CO)N3CCCCN(C(=O)C4CCCC4)C[C@@H]23)cc1	none
CCC(=O)N1CCCCN2[C@H](C1)[C@H](c1ccc(/C=C/c3ccccc3)cc1)[C@@H]2CO	IDE exosite inh -10
Cc1cccc(S(=O)(=O)N2C[C@H]3[C@@H](c4ccccc42)[C@@H](CO)N3C(=O)c2ccccc2)c1	none
CCCNC(=O)N1CC(=O)N2[C@H](C1)[C@H](c1ccc(-c3ccncc3)cc1)[C@@H]2CO	none
CO[C@@H]1CN(C)C(=O)c2cc(NC(=O)C3CCCCC3)ccc2OC[C@H](C)N(Cc2cccnc2)C[C@@H]1C	none
C/C=C/c1ccc([C@H]2[C@@H](CO)N(c3nc(-c4ccccc4)cs3)[C@H]2C#N)cc1	none
FC(F)(F)c1cccc(CN2[C@@H]3CNC[C@H]2[C@@H]3c2ccc(-c3cccnc3)cc2)c1	none
Cc1ccc(-c2ccc([C@@H]3[C@@H](CO)N4C(=O)CN(C(=O)Cc5ccccn5)C[C@H]34)cc2)cc1	none
CO[C@H]1CN(C)C(=O)c2cc(NC(=O)NC(C)C)ccc2OC[C@@H](C)N(C(=O)CN(C)C)C[C@H]1C	none
CCC(=O)N1CCCCN2[C@H](CO)[C@@H](c3ccc(-c4ccc(F)cc4)cc3)[C@@H]2C1	none
COCC#Cc1ccc([C@@H]2[C@@H](CO)N3CCCCN(Cc4ccncc4)C[C@H]23)cc1	none
NCC[C@H]1CC[C@@H](NS(=O)(=O)c2ccc(Cl)cc2)[C@H](CO)O1	none
COCC(=O)N1[C@H](C#N)[C@H](c2ccccc2C2=CCCC2)[C@@H]1CO	none
O=C(NC1CCCC1)N[C@H]1C=C[C@H](CC(=O)N2CCOCC2)O[C@H]1CO	none

From PubChem
